PubChem BioAssay
A number with no mark means an inactive call. The rule behind the calls is not given here.

Each molecule was assayed on Aerobactin synthetase IucA (Klebsiella pneumoniae, hypervirulent) (assay: biochemical IucA inhibition screen of LOPAC library by absorbance (AID 1346212;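 note: 100% = no compound wells and 0% = no enzyme wells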)). Conditions: IucA enzyme assay, absorbance (OD) readout; active compounds read low;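 tested at 8 µM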.
`CCCCCCCCCCCCCCCCCCOC[C@H](COP(=O)([O-])OCC[N+](C)(C)C)OC` was tested, and the remaining activity was 119%. For `COC(=O)C(N)Cc1ccc(Cl)cc1` (stereo not given), the remaining activity was 91.4%. With `CC(=O)O[C@H]1C(=O)[C@@]2(C)[C@H]([C@H](OC(=O)c3ccccc3)[C@]3(O)C[C@H](OC(=O)[C@H](O)[C@@H](NC(=O)c4ccccc4)c4ccccc4)C(C)=C1C3(C)C)[C@]1(OC(C)=O)CO[C@@H]1C[C@@H]2O` the remaining activity was 94.8%. `CN1CCN(c2nc3cc(C(F)(F)F)ccc3n3cccc23)CC1` was tested, and the remaining activity was 94.3%. Work on `CSC(=N)N` yielded a remaining activity of 123%. `OC[C@H]1O[C@@H](n2cnc3c(NC4CCCC4)ncnc32)[C@H](O)[C@@H]1O` was tested, and the remaining activity was 117%. Work on `NC(Cc1cccc(-c2ccccc2CP(=O)(O)O)c1)C(=O)O` (stereo not given) yielded a remaining activity of 103%. `C1CCC(N=C(NC23CC4CC(CC(C4)C2)C3)N2CCOCC2)CC1` was tested, and the remaining activity was 122%. With `CC(C)C[C@H](NC(=O)[C@H](O)[C@H](N)Cc1ccccc1)C(=O)O` the remaining activity was 120%. Work on `CCC(=O)N1CCN(C(=O)c2ccccc2)CC1` yielded a remaining activity of 122%. `O=S(=O)(c1cccc2cnccc12)N1CCNCC1` showed a remaining activity of 121%. Work on `O=C(O)CN(CCOCCOCCN(CC(=O)O)CC(=O)O)CC(=O)O` yielded a remaining activity of 88.2%. `CCOC(=O)c1ncn2c1CN(C)C(=O)c1cc(F)ccc1-2` gave a remaining activity of 100%. For `C#CCN(C)CCCOc1ccc(Cl)cc1Cl`, the remaining activity was 122%. `CC(C)c1ccc2c(c1)c(SC(C)(C)C)c(CC(C)(C)C(=O)O)n2Cc1ccc(Cl)cc1` showed a remaining activity of 113%.
